{"source": "paper PMC11062922", "about": "(Nature Chemical Biology, 2023)", "system": "RAB14", "set-up": "species or system human, MV4-11 + K-562 + COLO205 + SK-N-BE2 + OVCAR-8", "settings": "read-out: apparent Kd; compound concentrations: 100 nM and 1000 nM (sheet 'Samples'), CATDS: 3.92328124697153E-2; n = 1", "data": [{"compound": "COc1ccc(Nc2nccc(NCCNC(=O)Nc3cc(C)ccc3C)n2)cc1", "note": "[GSK1379899A]", "values": [{"measurement": "potency estimated from few doses", "value": 2280, "unit": "nM"}]}]}
